This excerpt belongs to a sample that is enriched for hits.
Methyltransferases: Primary Screen for Target Class Profiling of Small Molecule Inhibitors of Methyltransferases. purified enzyme, MTase-Glo SAH luminescence; hits give low values. calls only at 40 µM. hit rate 3.9% among 25,000; call rule not given here
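Each enzyme was assayed with SAM and its substrate. SAH formation detected by MTase-Glo luminescence; single-point 40 uM screen[…].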
Starred values were filed as active, the others as inactive; i = inactive; + = active, no number. % is scaled to controls: 0 for no effect and ±100 for the full control effect.

SMILES | Methyltransferases
COCC(=O)NC[C@H]1CCN(Cc2ccccn2)C[C@H]1N(C)C | i
CC1(C(=O)NC2CCCC2)Cn2c(cc3sccc32)C(=O)N1CCCc1ccccc1 (stereo not drawn) | i
COc1ccc(-c2cnc3[nH]cc(CC(=O)N4CCNC(=O)C4)c3c2)cc1 | i
COc1ccc2cc3n(c2c1)CC(C)(C(=O)NC1CCCC1)N(c1ccccc1OC)C3=O (stereo not drawn) | i
N#Cc1c(C2CCNCC2)cc(-c2c(O)cccc2OCC2CC2)nc1N | +
CC(=O)Nc1ccc(CN2CCC3(C2)C(=O)N(C)c2ccccc23)cc1 (stereo not drawn) | i
CC1CCCC(NC(=O)C2(C)Cn3c(nc4ccccc43)C(=O)N2Cc2cccs2)C1C (stereo not drawn) | i
CC(C)Cn1c(=O)c2ccc(C(=O)NC3CCCC3)cc2n2c(=O)[nH]nc12 | i
O=C(C[C@@H]1C(C(=O)O)=CO[C@@H](O[C@@H]2O[C@H](CO)[C@@H](O)[C@H](O)[C@H]2O)/C1=C\CO)OCCc1ccc(O)c(O)c1 | i
CC1(C(=O)NCc2ccccc2)Cn2c(ccc2-c2ccco2)C(=O)N1Cc1ccc(F)cc1 (stereo not drawn) | i
Cn1ccnc1C(=O)C1CCCN(Cc2cc(=O)c3cccc(Cl)c3[nH]2)C1 (stereo not drawn) | i
Cc1ccccc1Sc1ccc(/C=C2\SC(=S)NC2=O)cc1[N+](=O)[O-] | +
CC1CN(c2cc3c(cc2F)c(=O)c(C(=O)O)cn3-c2ccc(F)cc2F)CCN1 (stereo not drawn) | i
COc1ccc(NS(=O)(=O)c2ccc3[nH]c(=O)[nH]c3c2)c(OC)c1 | i
CC(C)=CCC/C(C)=C/CO[C@@H]1O[C@H](CO)[C@@H](O)[C@H](O)[C@H]1O | i
CCOC(=O)c1cc2n(n1)CC(C)(C(=O)NCc1ccccc1)N(c1ccc(C)cc1)C2=O (stereo not drawn) | i
Cc1cc2c(cc3n2CC(C)(C(=O)NC2CCCCCC2)N(Cc2ccccc2C)C3=O)o1 (stereo not drawn) | i
CCCn1c(=O)c2ccc(C(=O)NC3CCCC3)cc2n2c(=O)n(CC(=O)Nc3ccccc3C)nc12 | i
Fc1ccc2[nH]ccc2c1-c1nc(N2CCOCC2)c2sc(CN3CCN(CC4CC4)CC3)cc2n1 | +
C/C(=C\C(=O)C[C@@]12C(=O)O[C@]3(C)CC[C@H]1C[C@H]23)C(N)=O | i
Cc1cccc(C2c3cccn3-c3sc4c(c3CN2C(=O)Nc2ccc3c(c2)OCCO3)CCCC4)c1 (stereo not drawn) | i
O=C(CCc1nnc2n(CCc3ccccc3)c(=O)c3ccccc3n12)NCCCN1CCCCC1 | +
Cc1ccc(CN2CCOCCNC(=O)[C@H]3CCCC[C@H]32)o1 | i
COC(=O)Cn1nc(-c2cccc(OC)c2)c2ccccc21 | i
COc1cccc(C(=O)NCCN2CCN(c3ccc(Cl)cc3)CC2)c1 | i
SMILES | Methyltransferases
O=C(CCc1nnc2n(Cc3ccc(Cl)cc3)c(=O)c3ccccc3n12)NCCCN1CCOCC1 | i
CN1C(=O)c2cc(C(=O)NCc3ccccn3)nn2CC1(C)C(=O)NCc1ccccc1 (stereo not drawn) | i
COc1ccc(/C=C/C(=O)O[C@@H]2[C@@H](O)[C@@H](O)[C@H](O[C@H]3[C@@H]4C=CO[C@@H](O[C@@H]5O[C@H](CO)[C@@H](O)[C@H](O)[C@H]5O)[C@@H]4[C@@]4(CO)O[C@@H]34)O[C@H]2C)cc1 | i
Cc1ccc(Cn2c(=O)c3ccccc3n3c(-c4ccc(O)cc4)nnc23)cc1 | i
Cc1cccc(C(=O)Nc2c(N3CCCCC3)c(-c3cccc(F)c3)nn2C)c1 | i
CNC(=O)c1ccccc1Nc1nc(Nc2ccc(N3CCNCC3)cc2)ncc1Cl | +
C=C[C@](C)(CC/C=C(\C)C(=O)O)O[C@@H]1OC[C@H](O)[C@H](O)[C@H]1O | +
CC1CCN(S(=O)(=O)c2ccc3c(ccn3CC(=O)NCc3cccc(F)c3)c2)CC1 | i
C/C=C/C=C/C(CC(=O)O)Nc1ccc(C=O)cc1 (stereo not drawn) | i
O=C(CNC(=O)c1cccc(C(F)(F)F)c1)N[C@@H]1CCN(Cc2ccc(Cl)cc2)C1 | i
NCc1ccc(Nc2ncc(F)c(Nc3ccccc3)n2)cc1 | i
COc1ccccc1CNc1nc2c(-c3cccc(Br)c3)nnn2c2ccccc12 | i
CC1(C)OC(=O)C=C[C@@]2(C)C1CC(=O)[C@]1(C)C2CC[C@@]2(C)[C@H](c3ccoc3)OC(=O)[C@H]3O[C@]321 (stereo partly drawn) | i
Cc1cnc(NC(=O)Nc2cc(Br)c(C)cc2OCC2CNCCO2)cn1 (stereo not drawn) | i
COc1ccc(CNC(=O)c2ccc3c(=O)nc4c(-c5ccccc5)n[nH]n4c3c2)cc1 | i
Cc1cc2c(N3CCCC3)nc(N3CCCC3)nc2n1C | +
COc1ccc(CCN(C)CCCOc2nsc(-c3ccccc3)n2)cc1OC | +
O=C(c1ccccc1)N1CC2(CCNC2)OCc2ccccc21 (stereo not drawn) | i
Cc1ccc(C(=O)Cn2nc3n(Cc4ccc(F)cc4)c(=O)c4ccccc4n3c2=O)c(C)c1 | i
COC(=O)C1=C2Nc3ccccc3C23CCN2CCCC(C(C)O)(C1)C23 (stereo not drawn) | +

Screening data deposited in PubChem BioAssay by National Center for Advancing Translational Sciences (NCATS).
